Assay outcomes as filed in PubChem BioAssay.
MITF primary: blocks human microphthalmia-associated transcription factor; AlphaScreen MITF homodimerization, bead proximity signal; inhibition, % at 2.6 µM; hit rate 0.91% among 650,000; AID 1259374; in the data active = inhibition above about 50%;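 also: 0% = vehicle wells with protein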
FBW7 act: human FBW7 E3 ligase activation, primary screen; hit rate 0.13% among 650,000; AlphaScreen FBW7–phospho-cyclin E peptide binding, activator screen; Q969H0; AID 1259310; normalized activity (activation), % at 26.1 µM; in the data active = normalized activity above about 1.9%;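 also: purified mutant Fbw7 with reduced substrate affinity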
GPR151 activ: activates the human receptor GPR151; Q8TDV0; PathHunter beta-arrestin GPR151 cells, luminescence; activation, % at 11.2 µM; hit rate 1% among 650,000; AID 1508602; in the data active = activation above about 4.9%;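 also: 0% = median of compound wells and 100% = cells with positive control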
Target sequence (Q8TDV0 whole entry, looked up): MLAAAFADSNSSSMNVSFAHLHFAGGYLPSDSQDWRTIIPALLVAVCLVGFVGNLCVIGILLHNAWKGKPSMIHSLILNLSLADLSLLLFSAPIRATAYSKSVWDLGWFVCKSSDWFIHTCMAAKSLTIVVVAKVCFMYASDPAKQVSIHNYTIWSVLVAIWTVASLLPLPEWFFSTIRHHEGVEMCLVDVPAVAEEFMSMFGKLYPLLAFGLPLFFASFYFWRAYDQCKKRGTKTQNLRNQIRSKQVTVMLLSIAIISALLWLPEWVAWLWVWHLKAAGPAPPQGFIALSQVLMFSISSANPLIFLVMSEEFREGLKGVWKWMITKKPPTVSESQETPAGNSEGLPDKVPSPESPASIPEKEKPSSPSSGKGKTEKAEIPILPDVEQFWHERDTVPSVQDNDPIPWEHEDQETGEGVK
TEAD-YAP inh: TEAD-YAP interaction inhibition. AID 1259422. HEK-TIYL cells, TEAD-Gal4/YAP UAS-luciferase luminescence. hit rate 1.4% among 640,000. inhibition, % at 9.12 µM; in the data active = inhibition above about 32%;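 also: 0% = median of test compound wells and 100% = reference inhibitor wells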
* hit, by the source's call. Rows were chosen to be rich in hits. Some 3.5% of all compounds tested hit in one or more screens of this group.

How did COc1ccc(CNS(=O)(=O)c2cc(C(=O)Nc3ccc(Oc4ccccc4)cc3)ccc2F)cc1 do in these assays?
MITF primary: 33; FBW7 act: 0; GPR151 activ: 1; TEAD-YAP inh: 6

Results for Cc1cccc(-n2ncc3c(N4CCCC(C)C4)ncnc32)c1 (stereo unspecified) ?
MITF primary: -16; FBW7 act: 0; GPR151 activ: -3; TEAD-YAP inh: 96*

Results for COc1ccccc1/C=C/C=N\NC(=O)CCn1cnc2ccccc21 ?
MITF primary: -13; FBW7 act: 0; GPR151 activ: 0; TEAD-YAP inh: 53*

Results for CCC(=O)N1CCc2cc(-c3nc(N)sc3C)ccc21 ?
MITF primary: 14; FBW7 act: 0; GPR151 activ: -2; TEAD-YAP inh: 10

How did CC(=O)Nc1cccc(NC(=O)CSc2ccc(-c3nc4ccccc4[nH]3)cn2)c1 do in these assays?
MITF primary: -6; FBW7 act: 0; GPR151 activ: -4; TEAD-YAP inh: 40*

Results for COC(=O)C(C)NC(=O)C(Cc1ccccc1)NC(C)=O (stereo unspecified) ?
MITF primary: 9; FBW7 act: 0; GPR151 activ: 0; TEAD-YAP inh: -3

What do the screens show for `CC(C)n1c(Nc2ccncc2)nc2c(Nc3ccc(Oc4ccccc4)cc3)ncnc21`?
MITF primary: 19; FBW7 act: 0; GPR151 activ: -1; TEAD-YAP inh: 45*

What do the screens show for `COc1cccc(C(=O)N2CCN3C(=O)[C@@H](C(C)C)NC(=O)[C@H]3C2)c1`?
MITF primary: 6; FBW7 act: 1; GPR151 activ: 0; TEAD-YAP inh: 0

Results for CC12CCN(C(=O)Nc3ccccc3)C1(C)Nc1ccccc12 (stereo unspecified) ?
MITF primary: -6; FBW7 act: 0; GPR151 activ: 0; TEAD-YAP inh: 3

How did CC(=O)c1cccc(-c2cn3c(NC(=O)CC4CC4)cnc3cn2)c1 do in these assays?
MITF primary: 5; FBW7 act: 0; GPR151 activ: -1; TEAD-YAP inh: 0

Results for CC(=O)Nc1ccc(Nc2nc(-c3ccccc3)nc3c2ncn3-c2ccccc2)cc1 ?
MITF primary: -8; FBW7 act: 0; GPR151 activ: 0; TEAD-YAP inh: 8

Results for Cc1sc(NC(=O)Cc2cccs2)nc1-c1ccc2c(c1)CC(C)N2S(C)(=O)=O (stereo unspecified) ?
MITF primary: 7; FBW7 act: 0; GPR151 activ: 2; TEAD-YAP inh: 52*

Results for OCCCNc1cc(-c2cccc(C(F)(F)F)c2)nc(-c2ccccn2)n1 ?
MITF primary: 18; FBW7 act: 0; GPR151 activ: 2; TEAD-YAP inh: 33*

How did O=C(CSc1nc2ccccc2c(=O)n1NC(=O)c1ccc(F)cc1)NC1CCCCC1 do in these assays?
MITF primary: 11; FBW7 act: 1; GPR151 activ: -2; TEAD-YAP inh: 17

How did COc1ccccc1OCCCC(=O)Nc1ccc(S(N)(=O)=O)cc1 do in these assays?
MITF primary: 11; FBW7 act: 0; GPR151 activ: 0; TEAD-YAP inh: -4

What do the screens show for `Cc1nc(C)c2c(=O)cc(-c3ccccc3)[nH]c2n1`?
MITF primary: -2; FBW7 act: 0; GPR151 activ: -1; TEAD-YAP inh: 52*

How did CCN1/C(=C/c2cc[n+](C)cc2)C=Cc2cc(C)ccc21 do in these assays?
MITF primary: 11; FBW7 act: -1; GPR151 activ: 3; TEAD-YAP inh: 81*

Results for COc1cccc(C=O)c1OS(=O)(=O)c1ccc(Cl)cc1 ?
MITF primary: -5; FBW7 act: 0; GPR151 activ: 1; TEAD-YAP inh: 11

Results for COc1ccc(CCNc2cc(N3CCN(S(C)(=O)=O)CC3)ccc2[N+](=O)[O-])cc1OC ?
MITF primary: 18; FBW7 act: 0; GPR151 activ: 2; TEAD-YAP inh: 60*

Results for CCc1ccc(CN2CCC(C(=O)NC(C)C)CC2)cc1 ?
MITF primary: 34; FBW7 act: 0; GPR151 activ: 0; TEAD-YAP inh: 7

Results for COC(=O)c1ccc(C(=O)N2CCC[C@H]2[C@H](O)c2nc3ccccc3s2)s1 ?
MITF primary: -9; FBW7 act: 0; GPR151 activ: -2; TEAD-YAP inh: -6

Results for Cc1nc(C)c(CCNC(=O)c2ccc(C)c([N+](=O)[O-])c2)s1 ?
MITF primary: 4; FBW7 act: 0; GPR151 activ: 2; TEAD-YAP inh: -6

How did O=S1(=O)Nc2c(ccc3cccnc23)-c2ccccc21 do in these assays?
MITF primary: 88*; FBW7 act: 0; GPR151 activ: 4; TEAD-YAP inh: 60*

Results for Oc1ccc(-c2csc3nc(-c4ccccc4)nn23)c(O)c1 ?
MITF primary: 14; FBW7 act: 0; GPR151 activ: -1; TEAD-YAP inh: 34*

Results for COc1cc(CNc2ccc3ncc(-c4ccc(C(C)=O)s4)n3n2)cc(OC)c1OC ?
MITF primary: 12; FBW7 act: 1; GPR151 activ: 1; TEAD-YAP inh: -11

What do the screens show for `CCOC(=O)c1cnc2ccc(C)cc2c1NCCCN1CCOCC1`?
MITF primary: -20; FBW7 act: 0; GPR151 activ: 0; TEAD-YAP inh: 38*

Results for COC(=O)c1ccc(NC(=O)c2cc(I)ccc2Cl)cc1 ?
MITF primary: -10; FBW7 act: 0; GPR151 activ: 1; TEAD-YAP inh: 0

Results for COc1ccc(NS(=O)(=O)c2cc(NC(=O)CNC(C)=O)ccc2N2CCCC2)cc1 ?
MITF primary: -2; FBW7 act: 0; GPR151 activ: 0; TEAD-YAP inh: 39*

How did O=C(Nc1ccc(F)cc1)c1cc([N+](=O)[O-])ccc1Cl do in these assays?
MITF primary: 21; FBW7 act: 1; GPR151 activ: -2; TEAD-YAP inh: 33*

Results for [O-][n+]1onc2cc(Br)cnc21 ?
MITF primary: 61*; FBW7 act: 0; GPR151 activ: -2; TEAD-YAP inh: -3

How did COc1ccccc1NC(=O)CSc1nccn2nc(-c3ccc(F)cc3)cc12 do in these assays?
MITF primary: 8; FBW7 act: 0; GPR151 activ: 0; TEAD-YAP inh: 0

How did CCc1nn(CC(=O)NCCN(C(C)C)C(C)C)c(=O)c2cc3ccsc3n12 do in these assays?
MITF primary: 12; FBW7 act: 2; GPR151 activ: 0; TEAD-YAP inh: -5

What do the screens show for `Cc1[nH]n(-c2ccccc2)c(=O)c1/C=N/Nc1nnc(C)c(=O)[nH]1`?
MITF primary: 101*; FBW7 act: 0; GPR151 activ: 0; TEAD-YAP inh: 15

How did O=C1ON=C(c2ccc(Cl)cc2)/C1=C\c1ccc2c(c1)OCO2 do in these assays?
MITF primary: 77*; FBW7 act: 0; GPR151 activ: 0; TEAD-YAP inh: 2

How did CCOC(=O)C1=C(C)NC2=C(C(=O)CC(c3ccccc3)C2)C1c1cc(OC)ccc1OC (stereo unspecified) do in these assays?
MITF primary: -2; FBW7 act: 0; GPR151 activ: 2; TEAD-YAP inh: 1

Results for O=C(O)C(O)C(O)C(O)C(O)C(=O)O (stereo unspecified) (tested in a mixture with another compound) ?
MITF primary: -4; FBW7 act: 0; GPR151 activ: 0
